The text below walks through data of PubChem BioAssay.

Where “and” joins values, the source holds several entries; their conditions need not be identical. Equal values may be shown once. Calls of active or inactive are those of the source. Cut-off read from the data, not from the text of the source, unless noted: active = parasite load remaining mostly below about 12% (no sharp cut-off); inactive = mostly above about 10%.

Experiment [1] is described as follows: P. berghei load reduction in hepatocytes – cell-based, HepG2, luciferase luminescence, HepG2 viability, primary screen (AID 624349).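 Note: 100% = mean of DMSO negative control wells on the same plate.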 To be noted: P. berghei liver stage in HepG2, luciferase luminescence, concentration not given here; parasite load remaining: stronger effect = lower value; viability: measured here: HepG2 viability without parasites.
Experiment [2] in a line: viability loss with induced miR-34 in A549 – imaging, A549 dox-inducible miR-34, nuclei and caspase counts, primary screen (AID 1347080;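 active = compounds whose cell count with miR-34 switched on is under 0.7 times the count with it off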). To be noted: A549 miR-34 inducible, Hoechst nuclei count, 48 h.
Experiment [3] in a line: MELAS cybrid and Rieske KO viability enhancers – cell-based, MELAS cybrids, Rieske KO mouse fibroblasts, CellTiter-Glo, primary screen (AID 1508586;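 active = mean z-score across replicates of 1.96 or higher in either the MELAS or the Rieske mutant cell line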;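 note: z relative to plate mean and SD of compound and empty wells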). The following applies: low glucose.
Experiment [4] in a line: compounds altering viability of human ES cells (AID 493140; call rule not given here;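 note: cells exposed to compounds for four days before counting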). The following applies: human embryonic stem cell survival screen; stronger effect = higher value.
Setting [5] is: stronger effect = lower value, cell number ratio, induced over uninduced.
Where [6] appears, read: measured here: relative caspase fold change +Dox/-Dox.
Where [7] appears, read: measured here: total cells with miR-34 induction, stronger effect = lower value.
Where [8] appears, read: measured here: total cells without miR-34 induction.
The mark [9] stands for this setting: MELAS cybrid survival, CellTiter-Glo 48 h, stronger effect = higher value.
The mark [10] stands for this setting: Rieske KO mouse fibroblast survival, CellTiter-Glo 72 h.

One may read the viability as a read-out of living cells in per cent, often relative to untreated cells. Turning to `CN[C@H](CC(C)C)C(=O)N[C@H]1C(=O)N[C@@H](CC(N)=O)C(=O)N[C@H]2C(=O)N[C@H]3C(=O)N[C@H](C(=O)N[C@H](C(=O)O)c4cc(O)cc(O)c4-c4cc3ccc4O)[C@H](O)c3ccc(c(Cl)c3)Oc3cc2cc(c3O[C@@H]2OC(CO)[C@@H](O)[C@H](O)[C@H]2O[C@H]2C[C@](C)(N)[C@H](O)[C@H](C)O2)Oc2ccc(cc2Cl)[C@H]1O` (some centres undefined), the parasite load remaining in experiment [1] is 59.3% (inactive). In addition, in experiment [1], the viability came to 113%. Further, the figures for the fold change in experiment [2] (setting [5]) and in experiment [2] (setting [6]) were 0.843 (inactive) and 1.57, respectively. The cell count in experiment [2] (setting [7]) is 8980; in experiment [2] (setting [8]), 10700. In addition, the z-score is -0.371 (inactive) in experiment [3] (setting [9]) and -0.181 in experiment [3] (setting [10]).
For the compound `OCCN1CCN(CC/C=C2/c3ccccc3Sc3ccc(Cl)cc32)CC1`, in experiment [4], the survival is 0.583 (inactive). Besides, the parasite load remaining in experiment [1] is 65.1% (inactive). For the same compound, the viability in experiment [1] was determined as 62.7%. Moreover, the fold change in experiment [2] (setting [5]) is 0.885 (inactive); in experiment [2] (setting [6]), 0.539. Further, the cell count was found to be 7300 in experiment [2] (setting [7]) and 8250 in experiment [2] (setting [8]). For the same compound, the z-score in experiment [3] (setting [9]) is 0.382 (inactive); in experiment [3] (setting [10]) it was -0.231.
In the case of `Nc1ncn(C2O[C@H](CO)[C@@H](O)[C@H]2O)c(=O)n1` (some centres undefined), the parasite load remaining in experiment [1] was 151% (inactive). In experiment [1], the viability turned out to be 108%. In addition, the fold change in experiment [2] (setting [5]) is 0.664 (active); in experiment [2] (setting [6]), 1.38. Also, the cell count stood at 2060 in experiment [2] (setting [7]) and 3100 in experiment [2] (setting [8]). The z-score in experiment [3] (setting [9]) was -0.101 (inactive); in experiment [3] (setting [10]), 0.0147.
For `CC1(C)S[C@@H]2[C@H](NC(=O)COc3ccccc3)C(=O)N2C1C(=O)O` (some centres undefined) (tested in a mixture with another compound), the survival in experiment [4] was 4 (inactive). Also, the parasite load remaining in experiment [1] was 98.8% (inactive). Further, in experiment [1], the viability was found to be 75.5%. For the same compound, the fold change in experiment [2] (setting [5]) is 0.957 (inactive); in experiment [2] (setting [6]), 0.818. The results for the cell count in experiment [2] (setting [7]) and in experiment [2] (setting [8]) were 9020 and 9430, respectively. Besides, the results for the z-score in experiment [3] (setting [9]) and in experiment [3] (setting [10]) were -0.168 (inactive) and -0.00269, respectively.
Turning to `C=C1c2c(Cl)ccc(O)c2C(O)=C2C(=O)[C@]3(O)C(O)=C(C(N)=O)C(=O)[C@@H](N(C)C)[C@@H]3[C@@H](O)C12` (some centres undefined), the parasite load remaining in experiment [1] is 61.4% (inactive). Moreover, in experiment [1], the viability is 104%. In addition, the fold change is 0.684 (active) in experiment [2] (setting [5]) and 2.93 in experiment [2] (setting [6]). Moreover, the values for the cell count in experiment [2] (setting [7]) and in experiment [2] (setting [8]) were 5870 and 8580, respectively. For the same compound, the z-score in experiment [3] (setting [9]) was -2.33 (inactive); in experiment [3] (setting [10]), -2.53.
As for `COc1ccc2cc([C@@H](C)C(=O)O)ccc2c1`, in experiment [4], the survival was 10.1 (inactive). In experiment [1], the parasite load remaining is 124% (inactive) and 104% (inactive). Further, in experiment [1], the viability was 101% and 92.4%. Besides, the fold change is 0.747 (inactive) in experiment [2] (setting [5]) and 1.43 in experiment [2] (setting [6]). Moreover, the cell count in experiment [2] (setting [7]) worked out at 6320; in experiment [2] (setting [8]), 8450. In addition, the figures for the z-score in experiment [3] (setting [9]) and in experiment [3] (setting [10]) were -0.0303 (inactive) and -0.487, respectively.
In the case of `C=CC[N@@+]12CC[C@]34c5ccccc5N5/C=C6\C7N(/C=C(\C53)[C@@H](C[C@@H]41)/C(=C/CO)C2)c1ccccc1[C@@]71CC[N@@+]2(CC=C)C/C(=C\CO)[C@@H]6C[C@@H]12` (some centres undefined), in experiment [1], the parasite load remaining is 122% (inactive). In addition, the viability in experiment [1] came out at 74.4%. Besides, the fold change in experiment [2] (setting [5]) is 0.909 (inactive); in experiment [2] (setting [6]), 0.771. Further, the results for the cell count in experiment [2] (setting [7]) and in experiment [2] (setting [8]) were 9290 and 10200, respectively. Also, the values for the z-score in experiment [3] (setting [9]) and in experiment [3] (setting [10]) were 0.0835 (inactive) and -0.352, respectively.
For the compound `CC1(C)S[C@@H]2[C@H](NC(=O)C(C(=O)O)c3ccsc3)C(=O)N2[C@H]1C(=O)O` (some centres undefined), the parasite load remaining in experiment [1] was 73.9% (inactive). The viability in experiment [1] turned out to be 69.2%. The fold change is 0.946 (inactive) in experiment [2] (setting [5]) and 0.678 in experiment [2] (setting [6]). For the same compound, the figures for the cell count in experiment [2] (setting [7]) and in experiment [2] (setting [8]) were 9480 and 10000, respectively. The z-score in experiment [3] (setting [9]) is 0.609 (inactive); in experiment [3] (setting [10]), 0.365.
`CC(=O)O[C@]1(C(C)=O)CC[C@H]2[C@@H]3C=C(C)C4=CC(=O)CC[C@@H]4[C@H]3CC[C@@]21C`: in experiment [1], the parasite load remaining was 85.6% (inactive). Further, in experiment [1], the viability stood at 73.5%. Besides, the figures for the fold change in experiment [2] (setting [5]) and in experiment [2] (setting [6]) were 0.942 (inactive) and 0.745, respectively. Moreover, the cell count is 8790 in experiment [2] (setting [7]) and 9330 in experiment [2] (setting [8]). In addition, the z-score in experiment [3] (setting [9]) is -0.763 (inactive); in experiment [3] (setting [10]) it was -0.219.
Take `CCSc1ccc2c(c1)N(CCCN1CCN(C)CC1)c1ccccc1S2`: the survival in experiment [4] is 1.5 (inactive). Moreover, the parasite load remaining in experiment [1] was 77.3% (inactive). In experiment [1], the viability is 70.9%. In addition, the fold change was 0.933 (inactive) in experiment [2] (setting [5]) and 0.655 in experiment [2] (setting [6]). For the same compound, the figures for the cell count in experiment [2] (setting [7]) and in experiment [2] (setting [8]) were 7330 and 7860, respectively. Moreover, the figures for the z-score in experiment [3] (setting [9]) and in experiment [3] (setting [10]) were -1.53 (inactive) and 0.455, respectively.
